Assay outcomes as filed in PubChem BioAssay.
HIF-2a inh = HIF-2a reporter inhibitors, primary screen, luminescence, 786-0 RCC cells; AID 624352, 2012; 0.72% of 360,000 active; 786-0 RCC cells HIF-2a reporter, luciferase luminescence, overnight; inhibition, % at 18.8 µM;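 active = inhibition of the luminescence signal of 40% or more relative to plate controls, in a single-dose primary screen at 18.75 µM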
Shn3 3UTR inh = reduction of Shn3 3'UTR firefly luciferase signal, primary screen, Schnurri-3 inhibitor project, cell-based, Clone20 osteoblasts, set 2; 0.52% of 360,000 active; Clone20 osteoblast Shn3 3'UTR firefly luciferase, 24 h; AID 588674, 2011; inhibition, % at 12.5 µM;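 active = mean inhibition of at least 75% with every replicate also reaching 75%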
CF NFkB block = inhibitors of PAF-induced NF-kB signaling, primary screen, cell-based, GFP fluorescence, uHTS; KKLEB NF-kB-GFP reporter, GFP fluorescence overnight; inhibition, % at 5 µM; 0.86% of 360,000 active; AID 588850, 2011;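 active = at least 50% inhibition at 5 µM, scaled per plate between neutral and stimulator controls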;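 note: PAF is a Pseudomonas aeruginosa culture filtrate used as stimulus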
KKLEB tox = cytotoxicity in KKLEB CF airway cells, primary screen, cytotoxicity control for CF NF-kB inhibitor project, cell-based, uHTS, fluorescence assay plates; KKLEB CF airway cells viability, ATPlite luminescence, overnight; active compounds read low; cells stimulated with P. aeruginosa culture filtrate; activity change (cytotoxicity), % at 5 µM; 0.36% of 360,000 active; AID 602141, 2011;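 active = corrected activity change at or below -50% at 5 µM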
MITF TRPM1 inh = inhibitors of MITF-dependent TRPM1 promoter reporter, primary screen, cell-based, SK-MEL-5, single point, luciferase; SK-MEL-5 TRPM1 promoter luciferase, 24 h; 0.83% of 330,000 active; inhibition, % at 12.5 µM;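 active = mean inhibition across replicates of 60% or more, whatever share of single replicates reaches that level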
Peg3 prom inh = Peg3 promoter-driven luciferase inhibitors, primary screen, cell-based, HeLa, luciferase luminescence. HeLa PEG-Prom luciferase reporter, overnight. inhibition, % at 20 µM. AID 588405, 2011. 1.7% of 360,000 active;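 active = inhibition of at least 50% at 20 µM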
A number is an active result. A selection: hits, their analogues and other compounds. The true share with any hit is near 2.7%.

How did COCC1CCN(C(=O)c2cc(COc3cc(C)c(Cl)c(C)c3)on2)C1 (configuration not stated) do in these assays?
HIF-2a inh: inactive; Shn3 3UTR inh: inactive; CF NFkB block: inactive; KKLEB tox: inactive; MITF TRPM1 inh: inactive; Peg3 prom inh: inactive

What do the screens show for `Cc1cc(C(=O)N/N=C/c2ccc([N+](=O)[O-])s2)n[nH]1`?
HIF-2a inh: inactive; CF NFkB block: inactive; KKLEB tox: inactive; MITF TRPM1 inh: 69.8; Peg3 prom inh: inactive

What do the screens show for `CN1CCN(c2ccc(CNC(=O)c3cccc4c(-c5ccc(F)c(F)c5)coc34)cc2)CC1`?
HIF-2a inh: inactive; Shn3 3UTR inh: inactive; CF NFkB block: inactive; KKLEB tox: inactive; Peg3 prom inh: 73

What do the screens show for `Nc1ccc(-c2nc3ccc(N)cc3s2)cc1`?
HIF-2a inh: inactive; Shn3 3UTR inh: inactive; CF NFkB block: inactive; KKLEB tox: inactive; MITF TRPM1 inh: inactive; Peg3 prom inh: inactive

Results for CC1(C)Oc2ccc3ccc(=O)oc3c2C[C@H]1O[C@@H]1O[C@H](CO)[C@@H](O)[C@H](O)[C@H]1O ?
HIF-2a inh: inactive; Shn3 3UTR inh: inactive; CF NFkB block: inactive; KKLEB tox: inactive; MITF TRPM1 inh: inactive; Peg3 prom inh: inactive

How did CC[C@@]1(C(=O)OC)N[C@H](CN(C)C(=O)Nc2ccc(C(F)(F)F)cc2)[C@@H]2C(=O)N(C)C(=O)[C@@H]21 do in these assays?
HIF-2a inh: inactive; Shn3 3UTR inh: inactive; CF NFkB block: inactive; KKLEB tox: inactive; MITF TRPM1 inh: inactive; Peg3 prom inh: inactive

How did O=C(c1cc(-c2ccccc2)nc2ccccc12)N1N=C(C(F)F)CC1(O)C(F)F (configuration not stated) do in these assays?
HIF-2a inh: inactive; Shn3 3UTR inh: inactive; CF NFkB block: inactive; KKLEB tox: inactive; MITF TRPM1 inh: inactive; Peg3 prom inh: inactive

What do the screens show for `Cc1cccnc1C(c1ccc(F)cc1)N(C)C(=O)C1CCN(CCOc2ccc(Cl)cc2Cl)CC1` (configuration not stated)?
HIF-2a inh: inactive; Shn3 3UTR inh: inactive; CF NFkB block: inactive; KKLEB tox: inactive; Peg3 prom inh: 98

Results for Cc1cc(Cl)ccc1OCC(=O)NCC(=O)N/N=C/c1ccco1 ?
HIF-2a inh: inactive; Shn3 3UTR inh: inactive; CF NFkB block: inactive; KKLEB tox: inactive; MITF TRPM1 inh: inactive; Peg3 prom inh: inactive

Results for Cc1ncc(CO)c(/C=N/NC(=S)Nc2ccc(F)cc2)c1O ?
HIF-2a inh: inactive; Shn3 3UTR inh: inactive; CF NFkB block: inactive; KKLEB tox: inactive; MITF TRPM1 inh: inactive; Peg3 prom inh: inactive

How did CC1CCN(S(=O)(=O)c2ccc(C(=O)Nc3ccccc3-c3nc4ccccc4[nH]3)cc2)CC1 do in these assays?
HIF-2a inh: inactive; Shn3 3UTR inh: inactive; CF NFkB block: inactive; KKLEB tox: inactive; MITF TRPM1 inh: inactive; Peg3 prom inh: inactive

What do the screens show for `COc1ccc(-n2c(=S)[nH]c3cc(C(=O)Nc4cccc(C)c4)ccc3c2=O)cc1`?
HIF-2a inh: inactive; Shn3 3UTR inh: inactive; CF NFkB block: inactive; KKLEB tox: inactive; MITF TRPM1 inh: inactive; Peg3 prom inh: inactive

Results for COc1ccc(OC)c(S(=O)(=O)CC(O)CS(=O)(=O)c2ccccc2)c1 (configuration not stated) ?
HIF-2a inh: inactive; Shn3 3UTR inh: inactive; CF NFkB block: inactive; KKLEB tox: inactive; MITF TRPM1 inh: inactive; Peg3 prom inh: inactive

How did CCOc1ccc2c(c1)C(C)=CC(C)(C)N2S(=O)(=O)c1ccc(C)cc1 do in these assays?
HIF-2a inh: inactive; Shn3 3UTR inh: inactive; CF NFkB block: 61; KKLEB tox: inactive; MITF TRPM1 inh: 75; Peg3 prom inh: inactive

What do the screens show for `COc1ccc(CN(C)C[C@@H]2OCCCC[C@H](C)Oc3ccc(NC(=O)Cc4ccccc4)cc3C(=O)N([C@@H](C)CO)C[C@@H]2C)cc1`?
HIF-2a inh: inactive; Shn3 3UTR inh: inactive; CF NFkB block: inactive; KKLEB tox: inactive; Peg3 prom inh: inactive

How did CCOc1ccc(-n2c(-c3ccc(Br)cc3)c[n+]3c2CCCCC3)cc1 do in these assays?
HIF-2a inh: inactive; Shn3 3UTR inh: inactive; CF NFkB block: inactive; KKLEB tox: inactive; MITF TRPM1 inh: 62.9; Peg3 prom inh: inactive

What do the screens show for `O=C1c2cc([N+](=O)[O-])cc3cc([N+](=O)[O-])cc(c23)C(=O)N1c1ccccn1`?
HIF-2a inh: inactive; Shn3 3UTR inh: inactive; CF NFkB block: inactive; KKLEB tox: inactive; MITF TRPM1 inh: 82; Peg3 prom inh: inactive

How did CN=c1scc(-c2ccccc2F)n1/N=C/c1ccc(O)c(O)c1O do in these assays?
HIF-2a inh: inactive; Shn3 3UTR inh: 88.4; CF NFkB block: inactive; KKLEB tox: inactive; MITF TRPM1 inh: 85.6; Peg3 prom inh: inactive

How did COc1ccc(-c2cc(C(=O)Nc3ccccc3O)c3ccccc3n2)cc1OC do in these assays?
HIF-2a inh: inactive; Shn3 3UTR inh: inactive; CF NFkB block: inactive; KKLEB tox: inactive; MITF TRPM1 inh: inactive; Peg3 prom inh: inactive

Results for O=C(Cc1ccc(Cl)cc1Cl)Nc1ccncc1Cl ?
HIF-2a inh: inactive; Shn3 3UTR inh: 88; CF NFkB block: inactive; KKLEB tox: inactive; MITF TRPM1 inh: inactive; Peg3 prom inh: inactive

What do the screens show for `Cc1ccc(S(=O)(=O)/N=C2\C(=O)c3ccccc3C([O-])=C2n2cc[n+](CCC(C)C)c2)cc1`?
HIF-2a inh: inactive; Shn3 3UTR inh: inactive; CF NFkB block: inactive; KKLEB tox: inactive; MITF TRPM1 inh: 68.8; Peg3 prom inh: inactive

What do the screens show for `CNC(=O)c1nnsc1S(=O)c1ccc(Cl)cc1` (configuration not stated)?
HIF-2a inh: inactive; Shn3 3UTR inh: 97; CF NFkB block: 91; KKLEB tox: inactive; MITF TRPM1 inh: inconclusive; Peg3 prom inh: 103

How did COc1ccc(Br)c(Cn2c(C)c(C(=O)NCc3ccccc3C(F)(F)F)sc2=O)c1 do in these assays?
HIF-2a inh: inactive; Shn3 3UTR inh: inactive; CF NFkB block: inactive; KKLEB tox: inactive; Peg3 prom inh: inactive

What do the screens show for `O=C(N/N=C/c1cc(Cl)ccc1O)c1ccc(Br)cc1`?
HIF-2a inh: inactive; Shn3 3UTR inh: inactive; CF NFkB block: 57.2; KKLEB tox: inactive; MITF TRPM1 inh: inactive; Peg3 prom inh: inactive

Results for CC(=O)Nc1ccc(C(=O)N/N=C/c2cc(Br)cc(Br)c2O)cc1 ?
HIF-2a inh: inactive; Shn3 3UTR inh: inactive; CF NFkB block: inactive; KKLEB tox: inactive; MITF TRPM1 inh: inactive; Peg3 prom inh: inactive

What do the screens show for `FC(F)(F)c1cc(CCN2CCNC[C@H]2Cc2cccc3ccccc23)cc(C(F)(F)F)c1`?
HIF-2a inh: inactive; Shn3 3UTR inh: inactive; CF NFkB block: inactive; KKLEB tox: inactive; MITF TRPM1 inh: inactive; Peg3 prom inh: 101

Results for CC(C)CCN(C(=O)Cc1ccc(Cl)c(Cl)c1)c1c(N)n(Cc2ccccc2)c(=O)[nH]c1=O ?
HIF-2a inh: inactive; Shn3 3UTR inh: inactive; CF NFkB block: inactive; KKLEB tox: inactive; MITF TRPM1 inh: 81; Peg3 prom inh: inactive
